We go through 56 molecules from PubChem BioAssay AID720540 (National Center for Advancing Translational Sciences (NCATS), 2013).

Molecules are shown by their SMILES. The whole screen tested about 1,300 compounds, of which about 460 (35%) were called active. Another 39% or so got no clear call; they are omitted. Calls come from the whole dose curve; as a rule, active = well fitted inhibition curve with a large enough effect; inconclusive = small, poorly fitted or top-dose-only effect; inactive = flat fitted curve, though single readings scatter. The list shows a part of the results.
Potency is the fitted concentration of half-maximal effect.

The target of the assay is Protein phosphatase EYA2 (Homo sapiens) (UniProt O00167). The assay can be described thus: qHTS for Inhibitors of the Phosphatase Activity of Eya2: Confirmatory Assay for Cherry-picked Compounds.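 For activity change, negative = inhibition: 0% = DMSO wells and -100% = EGTA control giving full inhibition.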 Note: nearly all actives have a fitted effect of over 65% in size. The settings on record: purified EYA2 phosphatase activity, qHTS confirmation; series mostly up to 46.1 µM; activity change, negative = inhibition: at the top concentration. The gist of the method: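 Eya2 (0.2 uM working solution) preincubated 10 min at room temperature with compound in pH 7.5 HEPES buffer with MgCl2, BSA, DTT. OMFP added (50 uM working solution), 10 min more; fluorescence 485/525 nm, normalized to EGTA and DMSO.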
Sequence of Protein phosphatase EYA2 (Homo sapiens) (O00167 whole entry, looked up): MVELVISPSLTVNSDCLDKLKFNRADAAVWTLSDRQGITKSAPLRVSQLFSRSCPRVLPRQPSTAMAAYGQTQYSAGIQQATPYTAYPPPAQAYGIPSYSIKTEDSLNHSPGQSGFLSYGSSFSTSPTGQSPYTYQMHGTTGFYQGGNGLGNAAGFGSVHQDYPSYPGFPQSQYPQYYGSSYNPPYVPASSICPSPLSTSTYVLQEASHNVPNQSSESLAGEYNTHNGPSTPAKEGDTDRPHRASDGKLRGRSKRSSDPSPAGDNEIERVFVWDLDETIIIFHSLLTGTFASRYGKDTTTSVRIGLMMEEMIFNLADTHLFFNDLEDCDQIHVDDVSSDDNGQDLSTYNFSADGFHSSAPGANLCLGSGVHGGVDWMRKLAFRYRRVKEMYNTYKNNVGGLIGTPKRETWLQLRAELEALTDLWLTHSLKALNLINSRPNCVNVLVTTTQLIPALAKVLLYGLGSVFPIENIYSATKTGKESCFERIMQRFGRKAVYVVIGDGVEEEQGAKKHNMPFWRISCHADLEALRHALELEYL
On the technique in general: Quantitative high-throughput screening tests each substance at several concentrations.
As for `COc1ccc(CCNC(=O)C(=O)NCc2cccs2)cc1OC`, the “activity change, negative = inhibition” value is -9.57% (inactive).

In the case of `CCc1nnc2c(N(C)C)nc3ccccc3n12`, the Potency is 15.1 µM (active).

In the case of `CC(=O)c1ccc(OC(=O)/C=C/c2ccccc2)cc1`, the Potency is 4.26 µM (active).

In the case of `CCc1nc2ccc(C(=O)NCCOc3ccc(OC)cc3)cn2c1N(CCC(C)C)CCN(C)C`, the “activity change, negative = inhibition” value was -16.6% (inactive).

Turning to `COc1ccc([C@H]2CC(=O)C=C(c3ccnc4ccc(Cl)cc34)C2)cc1`, the “activity change, negative = inhibition” value is -22.9% (inactive).

On to `COc1ccc(NC(=O)c2ccc(CN3CCc4ccccc4C3)cc2)c(OC)c1`, for which the “activity change, negative = inhibition” value is -24.9% (inactive).

With `O=C1C(Nc2cccc(O)c2)=C(N2CCCCC2)C(=O)c2ccccc21`, the Potency is 15.1 µM (active).

Regarding `COc1ccc(C(=O)Nc2cc(OC)c(NC(=O)Nc3ccccc3)cc2OC)cc1`, the “activity change, negative = inhibition” value was -25.1% (inactive).

Turning to `Cc1ccc(C(=O)Oc2ccc(C(=S)N3CCOCC3)cc2)cc1`, the Potency is 1.2 µM (active).

For the molecule `CN(Cc1ccccc1F)c1nc(-c2cccnc2)nc2ccccc12`, the “activity change, negative = inhibition” value was -29% (inactive).

As for `CCc1ccc(N=C2NC(=O)/C(=C/c3cc(OC)c(O)c(OC)c3)S2)cc1`, the Potency is 19 µM (active).

Regarding `CNc1ccc(/C=C2\C=Cc3ccccc32)cc1OC`, the Potency was 7.57 µM (active).

With `CSCCC(=O)Nc1nc(-c2ccccn2)cs1`, the Potency was 19 µM (active).

Consider `CN(C)c1ccc(/C=C2\C=Cc3ccccc32)cc1[N+](=O)[O-]`, for which the Potency is 6.75 µM (active).

For `COc1cc(CNC(=O)Nc2nc(C(N)c3ccccc3)cs2)cc(OC)c1OC` (stereo unspecified), the Potency was 19 µM (active).

Consider `Cc1ccc2c(/C=C/c3ccc(N(C)C)cc3)c(C)cnc2c1`, for which the Potency was 8.49 µM (active).

Regarding `O=C(CSc1ccc2nnc(-c3ccccn3)n2n1)Nc1ccccc1`, the Potency is 16.9 µM (active).

With `N#C/C(=C\c1ccc(OC(=O)c2ccc(Br)s2)cc1)c1nc2ccccc2[nH]1`, the “activity change, negative = inhibition” value was -29.8% (inactive).

Consider `COC(=O)c1ccc(CSc2ccc3nnc(-c4ccccn4)n3n2)o1`, for which the Potency was 16.9 µM (active).

Take `COc1ccc(Cc2nc3c4c(ncn3n2)Oc2ccc3ccccc3c2C4c2ccc(OC)c(OC)c2)cc1` (stereo unspecified): the “activity change, negative = inhibition” value was -18.2% (inactive).

Consider `Cc1cc(NS(=O)(=O)c2ccc(NC(=O)c3cc4c(=O)n5ccccc5nc4s3)cc2)nc(C)n1`, for which the Potency is 8.49 µM (active).

As to `CN1/C(=C\C=C2/SC(=S)NC2=O)C(C)(C)c2ccccc21`, the Potency was 15.1 µM (active).

With `CN1N/C(=C\c2ccccc2)N=C2C(=O)N(C)C(=O)N=C21`, the Potency was 12 µM (active).

With `Cn1c(-c2cc(Cl)ccc2O)nc2c1c(=O)[nH]c(=O)n2Cc1ccccc1`, the “activity change, negative = inhibition” value is -7.95% (inactive).

With `O=C(c1cccc(S(=O)(=O)Nc2ccccc2Cl)c1)N1CCN(c2ccccc2O)CC1`, the Potency was 19 µM (active).

Consider `Cc1ccc(O)c(C(=O)c2cnc3c(c2)c(-c2ccc(F)cc2)c(C#N)c(=O)n3C)c1`, for which the “activity change, negative = inhibition” value is -2.46% (inactive).

As to `Cc1ccc(C(=O)Oc2cc(C)n(C)c(=O)c2)cc1`, the Potency is 1.51 µM (active).

On to `O=C(O)c1ccc2c(c1)C(=O)N(c1ccc(/C=C/C(=O)c3ccccc3)cc1)C2=O`, for which the Potency was 19 µM (active).

Turning to `CC1C=CCC2C(=O)N(c3ccc(OC(=O)c4ccco4)cc3)C(=O)C12` (stereo unspecified), the Potency is 7.57 µM (active).

With `CC(C)(C)NC(=O)c1cccc(NC(=O)c2ccc(NC(=O)c3ccco3)cc2)c1`, the “activity change, negative = inhibition” value was -21% (inactive).

Turning to `N[C@@H](Cc1cnc[nH]1)C(=O)Nc1ccc2ccccc2c1`, the Potency was 21.3 µM (active).

Regarding `Cc1ccc(Nc2nc(NCCO)nc3c2cnn3C)cc1Cl`, the Potency was 7.57 µM (active).

As for `O=c1c(O)cccc2cc(O)c(O)c(O)c12`, the Potency was 8.49 µM (active).

Regarding `O=C(Oc1ccc(C(=S)N2CCOCC2)cc1Cl)c1ccccc1F`, the Potency was 8.49 µM (active).

In the case of `Cc1cc(C)c(NC(=O)CSc2ccc(-c3ccccn3)nn2)c(C)c1`, the Potency is 6.75 µM (active).

In the case of `CCCCC1=CC2=C(c3ccco3)C(=O)C(C)(OC(=O)c3ccc(OC)cc3)C(=O)C2=CN1CCc1ccccn1` (stereo unspecified), the “activity change, negative = inhibition” value was -29.5% (inactive).

Consider `COc1ccc(C(=O)Nc2ccc3c(c2)CCCN3C(=O)c2cccs2)c(OC)c1`, for which the Potency is 8.49 µM (active).

In the case of `NC(=O)C1CCN(CC(=O)Nc2ccc3c(c2)OCO3)CC1`, the “activity change, negative = inhibition” value is 22.6% (inactive).

Consider `Cc1ccc(C(=O)CSc2nnc(CNc3nc(-c4ccccc4)cs3)n2C)cc1`, for which the Potency was 7.57 µM (active).

For the molecule `O=C(CNC(=O)c1cccs1)OCC(=O)c1ccc(Cl)cc1`, the “activity change, negative = inhibition” value was -2.28% (inactive).

As to `COc1cc(OC)c(OC)cc1CCC(C)NCCC(c1ccccc1)c1ccccc1` (stereo unspecified), the Potency is 8.49 µM (active).

As for `O=c1c2ccccc2nnn1CSc1nnc(C2COc3ccccc3O2)n1-c1ccccc1` (stereo unspecified), the “activity change, negative = inhibition” value was -29.4% (inactive).

Consider `CCOc1ccccc1C(=O)OCC(=O)Nc1nnc(-c2ccccc2)o1`, for which the Potency is 19 µM (active).

For the molecule `Cc1nc2c(C(=O)Nc3ccc(N4CCCC(O)C4)cc3)snc2c(=O)[nH]1` (stereo unspecified), the “activity change, negative = inhibition” value is -21.6% (inactive).

Take `COc1ccccc1NC(=O)NCCN1CCN(C(=O)Nc2ccccc2OC)CC1`: the “activity change, negative = inhibition” value is -11.2% (inactive).

`Cn1c(=O)c2[nH]c(COc3ccccc3)nc2n(C)c1=O`: the “activity change, negative = inhibition” value is -12.9% (inactive).

Take `CC1=CC(=O)Nc2ncccc2O1`: the Potency is 19 µM (active).

As for `O=C(O)c1ccc(Nc2cnc3ccccc3n2)cc1`, the “activity change, negative = inhibition” value is -19.6% (inactive).

Regarding `Cc1nc(C)c(-c2csc(Nc3ccc(O)c(C(=O)O)c3)n2)s1`, the Potency was 19 µM (active).

For the molecule `COc1ccc(-c2c(N)cnc(C(=O)O)c2C)c(OCc2ccccc2)c1OC`, the Potency is 19 µM (active).

Turning to `CN(C)c1ccc(/C=C2\C(=O)/C(=C/c3ccc(N(C)C)cc3)c3ccccc32)cc1`, the Potency is 4.26 µM (active).

For `Nc1n[nH]c2cc(=O)n(-c3ccc(Cl)cc3)nc12`, the “activity change, negative = inhibition” value is -21.2% (inactive).

Turning to `Cc1nc2ncccn2c1-c1csc(Nc2ccccc2)n1`, the Potency was 3.38 µM (active).

In the case of `CC(C)(C)C(=O)[C@H]1[C@H](c2ccccc2)[C@@]2(N=C(c3ccccc3)OC2=O)C2c3ccccc3C=NN21` (stereo partly specified), the “activity change, negative = inhibition” value was -24.9% (inactive).

As for `CCOC(=O)c1ccc(NC(=S)N2CCN(CCN=CC3=C(O)CC(c4ccccc4)CC3=O)CC2)cc1` (stereo unspecified), the “activity change, negative = inhibition” value is -0.24% (inactive).

As for `CNc1ccc(C=C2c3ccccc3-c3ccccc32)cc1`, the Potency was 12 µM (active).
